# Assay outcomes deposited in PubChem by National Center for Advancing Translational Sciences (NCATS).
# ClpP mod: qHTS Assay for Activators of ClpP; ATP-dependent Clp protease proteolytic subunit (Bacillus subtilis (strain 168)), P80244; purified B. subtilis ClpP, FRET peptide cleavage, 20 min; Potency, µM (top dose mostly 57.5 µM), without a hit: at the highest dose activity change, negative = active; hit rate 1.9% among 340,000; AID 651965, 2013; active means well fitted falling curve with a large enough effect; inconclusive means small, poorly fitted or top-dose-only effect; inactive means no such curve, though single readings can be large or run the other way; further: the source files actives as falling curves though it sought activators and does not explain the sign; nearly all actives have a fitted effect of over 65% in size
# Target sequence (P80244 whole entry, looked up): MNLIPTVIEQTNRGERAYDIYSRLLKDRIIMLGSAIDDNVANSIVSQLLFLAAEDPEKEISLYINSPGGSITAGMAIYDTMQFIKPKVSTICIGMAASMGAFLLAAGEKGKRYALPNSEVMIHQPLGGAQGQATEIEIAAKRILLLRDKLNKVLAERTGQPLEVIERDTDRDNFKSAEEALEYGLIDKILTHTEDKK
#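 FRET quenching reversal measured ClpP activation: 10 microg/mL B. subtilis ClpP at pH 8 with the FRET-FV decapeptide, read at 430 nm after 320 nm excitation. The 20-min minus 0-min signal was scaled between DMSO/no-enzyme wells and ADEP (5.8 microM final).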
# TDP1 cell CPT: qHTS for Inhibitors of human tyrosyl-DNA phosphodiesterase 1 (TDP1): qHTS in cells in presence of CPT; chicken DT40 Tdp1-/-;hTDP1 cells + 20 nM CPT, ATP luminescence, 48 h; Potency, µM (doses to about 46.2 µM), for the others: top-dose activity change, negative = growth inhibition, usual class: inhibitors; hit rate 12% among 420,000; AID 686979, 2013; further: on the % scale 0 is the no-effect control and ±100 the full control effect; nearly all actives have a fitted effect of over 55% in size
#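 Chicken DT40 Tdp1-/- cells complemented with human TDP1, 400 cells/well, exposed to compounds plus 20 nM camptothecin for at least 48 h at 37 C; viability read as ATP content by CellTiter-Glo luminescence.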
# TDP1 block: qHTS Assay for Inhibitors of Tyrosyl-DNA Phosphodiesterase (TDP1); hit rate 0.28% among 350,000; Tyrosyl-DNA phosphodiesterase 1 (Homo sapiens), Q9NUW8; recombinant TDP1, AlphaScreen DNA substrate cleavage; Potency, µM (highest dose often 130 µM), for inactives: at the highest dose activity change, negative = inhibition, usual class: inhibitors; AID 485290, 2010; further: on the % scale 0 is the no-effect control and ±100 the full control effect; nearly all actives have a fitted effect of over 40% in size
#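 Tdp1 1 nM final; 15 min RT w/ cpd; substrate 15 nM, 5 min; beads 10 ug/ml, 10 min; AlphaScreen read. Neg ctrl: no enzyme.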
# TDP1 cell noCPT: qHTS for Inhibitors of human tyrosyl-DNA phosphodiesterase 1 (TDP1): qHTS in cells in absence of CPT; DT40 Tdp1-/- hTDP1 cells, no CPT, ATP luminescence, 48 h; Potency, µM (series often up to 46.2 µM), for inactives: top-dose activity change, negative = growth inhibition, hits mostly inhibitors; hit rate 15% among 420,000; further: on the % scale 0 is the no-effect control and ±100 the full control effect; nearly all actives have a fitted effect of over 55% in size
#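 A cellular qHTS used chicken DT40 cells lacking endogenous Tdp1 but carrying stably transfected human TDP1. Compounds were applied without camptothecin, and cell growth kinetics were judged by ATP-dependent luminescence after ≥48 hr.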
# Active calls of the source: *; ? = inconclusive; . = not tested or not shown; [ ] = another dose, or the depositor's remark. In the library only some 17% were active in any assay of this set; here they are far more common. Unless noted, the call rests on the fitted dose curve; in most records, active means well fitted curve in the direction sought with a large enough effect; inconclusive means small, poorly fitted or top-dose-only effect, or another doubt; inactive means no such curve, though single readings can be large; an effect the other way counts as inactive or inconclusive. Potency means the concentration at half of the fitted maximal effect.
SMILES,ClpP mod,TDP1 cell CPT,TDP1 block,TDP1 cell noCPT
COc1ccc(OC)c(NC(=O)CSC2=Nc3ccccc3C3=NC(CCC(=O)NCCc4ccccc4)C(=O)N23)c1 (stereo unspecified),0.3%,?,7.4%,?
O=C(CCCn1c(=S)[nH]c2cc3c(cc2c1=O)OCO3)N1CCN(c2ccccc2F)CC1,0.5%,?,3.4%,18.4µM*
CCN(CC)c1ccc(Nc2nc(N3CCOCC3)c3ccccc3n2)cc1,-3.5%,4.61µM*,11.6%,3.26µM*
Nc1nc(N)nc(COc2ccccc2)n1,.,-21.1%,-1.2%,-8.6%
CCCCn1c(-c2ccc(F)c(F)c2)nc2cc3[nH]c(=O)c(C(C)C)nc3cc21,3.8%,20.6µM*,.,20.6µM*
Cc1c(C(=O)N2CCCCC2c2cccnc2)sc2ncnc(NCc3cccs3)c12 (stereo unspecified),.,-3.1%,.,?
Cc1ccc(C(=O)N(Cc2ccccc2)C(C)(C)C)cc1C,0.9%,16.4µM*,-3.2%,14.6µM*
Cc1ccc(/C(=N\O)c2oc3c(C)c4oc(=O)cc(C)c4cc3c2C)cc1,25.1µM*,18.4µM*,3.7%,16.4µM*
COc1ccc(-c2[nH]c(-c3ccc(Cl)cc3)nc2SCC(=O)Nc2nccs2)cc1,-19.1%,16.4µM*,-2.6%,23.1µM*
COc1ccc(NC(=O)O[C@@H](C)[C@@H]2CN3CCc4c([nH]c5ccc(-c6ccc(OC)cc6)cc45)[C@@H]3C[C@@H]2N(C)C(=O)Nc2ccc(OC)cc2)cc1,-11.1%,?,.,13µM*
Cc1cc(Nc2cccc(Br)c2)n2c(nc3ccccc32)c1C#N,-7.8%,.,4.5%,.
CC1(C(=O)NS(=O)(=O)c2cccc(C#N)c2)CCN1C(=O)c1ccco1 (stereo unspecified),-6.7%,16.6%,.,1.1%
C=CCn1c(=O)c2c3c(sc2n2c(Nc4ccc(OC)cc4)nnc12)CCCC3,-0.9%,9.2µM*,8.7%,8.2µM*
CN1CCN(c2ccc3sc(-n4ccc5ccccc54)nc3c2)CC1,-4.6%,16.4µM*,.,13µM*
CCN1C(=S)N[C@@H](c2cccc(F)c2)C(C(=O)OC)=C1C,2.3%,1.6%,.,-24.0%
COc1ccc2cc(/C=N/NC(=O)CN(c3ccccc3C)S(=O)(=O)c3ccccc3)c(Cl)nc2c1,0.2%,2.91µM*,5.8%,6.51µM*
CCCNC(=O)c1onc(CSc2ccc(Cl)cc2)c1C(=O)NC(C)C,-1.7%,?,-9.5%,-13.3%
Cc1ccc(S(=O)(=O)NCc2ccc(C(=O)N3CCN(c4ccccn4)CC3)cc2)cc1,?,?,1.9%,?
Cc1c(C(=O)N(C)C)sc2c1c(=O)n(-c1ccc(Cl)c(Cl)c1)c(=O)n2Cc1ccc(F)cc1,-0.8%,?,-0.5%,?
CCn1c(=NC(=O)CS(=O)(=O)c2ccc(C)cc2)sc2cccc(OC)c21,?,?,.,16.4µM*
COc1cc(CN(C(=O)COc2ccccc2Cl)c2ccccn2)cc(OC)c1OC,1.1%,?,-4.7%,18.4µM*
Cc1ccccc1Nc1oc(-c2ccccc2)nc1-c1cccc2ccccc12,.,.,-0.6%,.
COC(=O)[C@H](CC(C)C)NC(=O)Nc1ccc(S(N)(=O)=O)cc1,2.1%,-0.8%,0.0%,23.0%
CCOc1ccccc1N1CCN(C(=O)c2cc3c(C)cc(C)cc3[nH]2)CC1,.,?,.,23.1µM*
Cc1nc2ccccc2nc(C)c1=NOCC(=O)N(c1ccccc1)C(C)C,.,?,-2.6%,18.4µM*
SMILES,ClpP mod,TDP1 cell CPT,TDP1 block,TDP1 cell noCPT
O=C(CSc1cn(CCNC(=O)c2ccccc2F)c2ccccc12)Nc1ccc2c(c1)OCCO2,-1.9%,23.1µM*,9.7%,16.4µM*
O=C(N/N=C/c1ccc([N+](=O)[O-])o1)c1cn(-c2ccccc2)nc1-c1ccc(Cl)cc1,0.0%,?,-4.9%,?
C#CCOCCOCCOCCNc1nc(N2CCN(C(=O)CCCCCCCCCCNC(=O)[C@@H](CCSC)n3cc(CCO)nn3)CC2)nc(N2CCN(C(=O)CCCCCCCCCCNC(=O)[C@H]([C@@H](C)CC)n3cc(CCCCN=C(N)N)nn3)CC2)n1,0.5%,?,13.2%,?
CCOc1ccccc1NC(=O)C(CC(C)C)NS(=O)(=O)c1ccc2c(c1)CCN2C(C)=O (stereo unspecified),3.2%,?,0.0%,-16.2%
Cc1cccc(OCC(=O)NNC(=O)Nc2cccc(Cl)c2)c1C,-1.8%,-28.5%,1.1%,-1.7%
COc1ccc(CNC(=O)N2CCN(c3ccc(F)cc3)CC2)cc1,-1.8%,9.2%,.,11.0%
CCOC(=O)c1ccc2c(c1)NCc1cccc(OC)c1O2,-13.1%,10.3µM*,6.3%,10.3µM*
COc1ccc(NS(=O)(=O)c2cccc(NC(=O)C3=NN(c4ccccc4)C(=O)CC3)c2)cc1,-3.3%,?,1.6%,14.6µM*
O=C(Nc1ccc2nn(-c3ccc(Cl)cc3)nc2c1)c1cc2ccccc2o1,-6.3%,0.1%,-12.8%[12.3 µM],-9.8%
O=C(CCN1CCN(c2ccccc2)CC1)N/N=C/c1ccc([N+](=O)[O-])o1,.,10.3µM*,1.8%,?
C(=Nc1ccc(/C=C/c2ccnc3ccccc23)cc1)c1ccco1,-0.5%,15.8µM*,.,12.6µM*
CCC(C)[C@H](NS(=O)(=O)c1ccc(C)cc1)C(=O)N1CCC(C(=O)N[C@@H](Cc2ccccc2)C(=O)O)CC1 (stereo partly specified),-2.8%,?,3.6%,9.8%
O=C(NCc1ccc2c(c1)OCO2)C1CC(=O)N(c2ccc(Cl)cc2)C1 (stereo unspecified),.,9.9%,?,-13.3%
O=C(CSc1nc2c([nH]c3ccccc32)c(=O)n1-c1ccc(Cl)cc1)N1CCc2ccccc21,-14.6%,-3.1%,0.0%,14.3%
CN(C)Cc1c(-c2ccc(Cl)cc2)nc2ccc(Cl)cn12,.,?,3.8%,13µM*
COc1ccc(C(=O)N2CCC3(CCN(C(=O)Nc4cccc(C#N)c4)CC3)CC2)cc1,.,5.5%,.,?
O=c1c2ccccc2n2nnnc2n1-c1ccccc1,2.1%,3.7%,6.1%,-15.4%
CCOC(=O)c1c(-c2ccccc2Cl)csc1NC(=O)c1cc(S(=O)(=O)N2CCOCC2)ccc1C,-22.3%,10.3µM*,-2.7%,7.31µM*
CC(=O)c1c(C)nc2ccc([N+](=O)[O-])cc2c1-c1ccccc1,1.3%,?,5.5%,?
O=C1c2ccccc2C(=O)c2c(O)ccc(O)c21,.,-5.7%[9.04 µM],14.3%,-10.1%[9.04 µM]
COCCCNC(=O)Cn1c(=O)oc2cc(S(=O)(=O)N3CC(C)CC(C)C3)ccc21 (stereo unspecified),1.6%,-29.4%,0.3%,-0.7%
O=C(C[C@@H]1C/C=C\C[C@H](NC(=O)OCC2c3ccccc3-c3ccccc32)C(=O)OC[C@H]2CCCN2C1=O)NCCO,-9.2%,?,-4.9%,?
COc1ccccc1NC(=O)C1=C(C)Nc2c(C(=O)Nc3cccc(C)c3)cnn2C1c1ccccc1Cl (stereo unspecified),?,?,5.3%,?
CC1=C(C(=O)N2CCCCCC2)CC(CC(=O)NC2CCCC2)C(=O)N1CCC1=CCCCC1 (stereo unspecified),0.9%,?,.,-24.5%
CCOC(=O)c1[nH]c(C)c(CCC(=O)Nc2ccccc2C(=O)OC)c1C,-5.5%,13µM*,10.8%,16.4µM*
